Reference: PubChem BioAssay
Calls of active or inactive are those of the source. Cut-off read from the data, not from the text of the source, unless noted: active = inhibition above about 25%; inactive = the rest.

Target: Nuclear receptor coactivator 1 (Homo sapiens) (UniProt Q15788)
Test: NCOA1 GAL4-fusion reporter inhibition – cell-based, luminescence, quadruplicate, confirmation (AID 588820;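 active = mean inhibition above 46.68%, the untreated control wells mean plus 3 SD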;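 note: 0% = DMSO wells and 100% = gossypol 36 µM treated wells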)
Conditions: HEK293 GAL4-SRC1 luciferase reporter, at 3.6 µM, stronger effect = higher value

Sequence of Nuclear receptor coactivator 1 (Homo sapiens) (Q15788 whole entry, looked up, the tested form may be a part): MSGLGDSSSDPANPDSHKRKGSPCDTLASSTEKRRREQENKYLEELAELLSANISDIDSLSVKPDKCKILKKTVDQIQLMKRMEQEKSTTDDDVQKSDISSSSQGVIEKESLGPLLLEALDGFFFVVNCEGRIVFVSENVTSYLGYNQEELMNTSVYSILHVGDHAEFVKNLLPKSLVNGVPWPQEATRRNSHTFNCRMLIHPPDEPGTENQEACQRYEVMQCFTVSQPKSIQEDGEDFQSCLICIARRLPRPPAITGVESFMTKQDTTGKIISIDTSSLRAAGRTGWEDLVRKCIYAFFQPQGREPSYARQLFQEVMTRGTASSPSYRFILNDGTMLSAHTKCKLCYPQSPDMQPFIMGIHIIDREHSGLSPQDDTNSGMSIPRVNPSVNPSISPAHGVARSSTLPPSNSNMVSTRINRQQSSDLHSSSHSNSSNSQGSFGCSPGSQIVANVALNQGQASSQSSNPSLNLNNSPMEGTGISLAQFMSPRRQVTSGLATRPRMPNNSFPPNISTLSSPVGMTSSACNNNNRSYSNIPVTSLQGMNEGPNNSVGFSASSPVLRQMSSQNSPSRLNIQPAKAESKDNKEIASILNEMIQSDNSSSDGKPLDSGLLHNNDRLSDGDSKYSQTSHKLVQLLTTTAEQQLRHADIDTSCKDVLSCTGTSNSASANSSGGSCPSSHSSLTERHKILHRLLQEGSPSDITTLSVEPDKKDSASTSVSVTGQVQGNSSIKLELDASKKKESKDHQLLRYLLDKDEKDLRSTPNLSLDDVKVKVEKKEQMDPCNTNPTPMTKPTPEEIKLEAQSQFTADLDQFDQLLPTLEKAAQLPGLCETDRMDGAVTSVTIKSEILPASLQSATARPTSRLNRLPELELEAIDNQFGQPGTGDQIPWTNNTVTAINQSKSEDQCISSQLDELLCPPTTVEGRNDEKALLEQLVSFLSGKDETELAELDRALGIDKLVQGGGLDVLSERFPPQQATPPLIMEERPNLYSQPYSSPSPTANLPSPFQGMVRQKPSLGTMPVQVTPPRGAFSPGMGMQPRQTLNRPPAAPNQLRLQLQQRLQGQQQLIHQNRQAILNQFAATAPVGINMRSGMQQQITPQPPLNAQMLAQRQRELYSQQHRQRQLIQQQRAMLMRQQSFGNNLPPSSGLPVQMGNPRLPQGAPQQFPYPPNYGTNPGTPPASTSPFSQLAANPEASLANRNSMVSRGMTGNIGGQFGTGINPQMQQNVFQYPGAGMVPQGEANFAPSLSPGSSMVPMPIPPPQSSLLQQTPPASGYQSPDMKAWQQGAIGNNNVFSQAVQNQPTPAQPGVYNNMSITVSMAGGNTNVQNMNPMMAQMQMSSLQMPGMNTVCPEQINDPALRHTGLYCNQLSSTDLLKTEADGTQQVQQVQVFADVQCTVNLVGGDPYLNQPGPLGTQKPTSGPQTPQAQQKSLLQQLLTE

| Structure (SMILES) | inhibition |
| --- | --- |
| O=C(c1ccccc1Sc1ccccc1[N+](=O)[O-])N1CCCCC1 | 10.1% (inactive) |
| O=C1c2cccc(NCCCNCCO)c2C(=O)c2cccc(NCCCNCCO)c21 | 7.28% (inactive) |
| Cc1ccc(S(=O)(=O)N(C)c2ccc(C(=O)Nc3ccccc3C(=O)N3CCOCC3)cc2)cc1 | -10.1% (inactive) |
| COCCn1c(C)cc(C(=O)CSc2nc3ccccc3s2)c1C | -45.7% (inactive) |
| CN(Cc1cccs1)C(=O)CN1CCN(S(=O)(=O)c2ccc3c(c2)OCCCO3)CC1 | -16.6% (inactive) |
| O=C(Nc1ccn(Cc2c(F)c(F)c(F)c(F)c2F)n1)c1ccc(COc2ccccc2Cl)cc1 | 3.66% (inactive) |
| Cc1ccccc1C(OCC(O)CN1CCN(CCO)CC1)c1ccccc1 (stereo not given) | -13.1% (inactive) |
| Cc1nc(N/N=C/c2ccc(O)cc2O)cc(N2CCOCC2)n1 | -26.5% (inactive) |
| N=c1c(C(=O)NCCc2ccccc2)cc2c(=O)n3ccccc3nc2n1CCCN1CCOCC1 | 6.5% (inactive) |
| CSc1ccc(CN2CCN(C(=O)CC(C)C)CC2)cc1 | -3.21% (inactive) |
| Cn1c(=O)c([N+](=O)[O-])c(NCCc2ccccc2)c2ccccc21 | 4.22% (inactive) |
| c1cc2c(cn1)cnc1cscc12 | 40.9% (inactive) |
| O=C(NC1CCCCC1)C(c1ccc(F)cc1)N(CCCN1CCOCC1)C(=O)c1ccc(CN2CCOCC2)o1 (stereo not given) | -0.03% (inactive) |
| Cc1cc(=O)oc2cc(OCc3ccc(C(=O)N4CCN(c5ccc([N+](=O)[O-])cc5)CC4)cc3)ccc12 | 10.5% (inactive) |
| COc1cc(NC(=O)c2cc3cccc(OC)c3o2)cc(C(=O)Nc2cccc(C(F)(F)F)c2)c1 | -23.9% (inactive) |
| O=S(=O)(NCC1CN(S(=O)(=O)c2c(F)cccc2F)C1)c1ccc2c(c1)OCCO2 | 2.79% (inactive) |
| COc1ccc(S(=O)(=O)N2CCOC23CCN(S(=O)(=O)c2ccc(Cl)cc2)CC3)cc1 | -7.54% (inactive) |
| Cc1ccccc1CN1CCC(Oc2ccc(C(=O)NCc3ccccn3)cc2)CC1 | -15.8% (inactive) |
| CC1Sc2n(c3ccccc3[n+]2C)N=C1c1ccccc1 (stereo not given) | -6.75% (inactive) |
| CN(C1CCCCC1)S(=O)(=O)c1ccc(NC(=O)C2CCCCC2)cc1 | -0.79% (inactive) |

| Structure (SMILES) | inhibition |
| --- | --- |
| COc1cccc(CNC(=O)C2CCCN(S(C)(=O)=O)C2)c1 (stereo not given) | -0.5% (inactive) |
| O=C(COc1ccc(F)cc1Cl)Nc1ccc(N2CCOCC2)cc1N1CCOCC1 | -16.6% (inactive) |
| Cc1cc(C)n(-c2ccc(C(=O)Nc3ccc(C)c(S(=O)(=O)N4CCOCC4)c3)cc2)n1 | 0.36% (inactive) |
| COc1ccccc1C(NC(C)=O)c1cc(Cl)c2cccnc2c1O (stereo not given) | 31.7% (inactive) |
| O=C(Nc1ccc(OCC(F)(F)C(F)F)c(C(F)(F)F)c1)c1ccccc1O | -35.3% (inactive) |
| S=C1SCN(Cc2ccccn2)CN1Cc1ccco1 | -2.15% (inactive) |
| CC(C)=CCCC(C)CN1CCC(n2nccc2NC(=O)c2ccccc2)CC1 (stereo not given) | -6.47% (inactive) |
| COc1ccc(S(=O)(=O)N2CCCCCC2)cc1C(=O)N(C)CCOc1ccccc1 | 5.04% (inactive) |
| COCCn1c(C)cc(/C=C2/NC(=O)N(c3cccc(Cl)c3)C2=O)c1C | -34.5% (inactive) |
| COc1ccc([C@H]2CC(=O)C=C(c3ccnc4ccc(Cl)cc34)C2)cc1 | 2.04% (inactive) |
| CC1(C(=O)NS(=O)(=O)Cc2cccc(Cl)c2)CCN1C(=O)Cc1ccc(-c2ccccc2)cc1 (stereo not given) | -5.52% (inactive) |
| CCOc1cccc(/C=N/NC(=O)c2cc(C3CC3)[nH]n2)c1O | 21.5% (inactive) |
| Cc1sc(NC(=O)c2ccco2)c(C(c2cccnc2)N2CCC(C)CC2)c1C (stereo not given) | -5.49% (inactive) |
| O=C(COc1ccccc1-c1ccccc1)N/N=C/c1ccncc1 | -7.29% (inactive) |
| O=C(Nc1ccc(Oc2ccccc2)cc1)c1csc([C@@H]2O[C@H](CO)[C@@H](O)[C@H]2O)n1 | -12.9% (inactive) |
| CCC(C(=O)OCC(=O)Nc1cc(Cl)cc(Cl)c1)c1ccccc1 (stereo not given) | -0.98% (inactive) |
| COCCn1c(SCC(=O)Nc2cccc(NC(C)=O)c2)nc2c([nH]c3ccccc32)c1=O | -31.7% (inactive) |
| COc1ccccc1/C=N/NC(=O)CN(C1=NS(=O)(=O)c2ccccc21)c1ccccc1 | -2.78% (inactive) |
| CC(=O)NC(c1cccs1)c1cc(F)c2cccnc2c1O (stereo not given) | 14.3% (inactive) |
| COc1ccc(-c2[nH]ncc2CN2CCC(O)(c3ccc(Cl)cc3)CC2)cc1 | 13.2% (inactive) |

Tested on: not listed separately
Test: repression of VP16-driven luciferase reporter – cell-based, luminescence, high throughput, counter-screen for SRC1 inhibitor project (AID 588824)
Conditions: cell-based VP16 transactivation luciferase luminescence; at 3.6 µM; stronger effect = higher value

| Structure (SMILES) | inhibition |
| --- | --- |
| O=C(c1ccccc1Sc1ccccc1[N+](=O)[O-])N1CCCCC1 | 14.3% (inactive) |
| O=C1c2cccc(NCCCNCCO)c2C(=O)c2cccc(NCCCNCCO)c21 | 16.3% (inactive) |
| Cc1ccc(S(=O)(=O)N(C)c2ccc(C(=O)Nc3ccccc3C(=O)N3CCOCC3)cc2)cc1 | -3.41% (inactive) |
| COCCn1c(C)cc(C(=O)CSc2nc3ccccc3s2)c1C | 6.14% (inactive) |
| CN(Cc1cccs1)C(=O)CN1CCN(S(=O)(=O)c2ccc3c(c2)OCCCO3)CC1 | -8.72% (inactive) |
| O=C(Nc1ccn(Cc2c(F)c(F)c(F)c(F)c2F)n1)c1ccc(COc2ccccc2Cl)cc1 | 8.16% (inactive) |
| Cc1ccccc1C(OCC(O)CN1CCN(CCO)CC1)c1ccccc1 (stereo not given) | 3.65% (inactive) |
| Cc1nc(N/N=C/c2ccc(O)cc2O)cc(N2CCOCC2)n1 | -14.6% (inactive) |
| N=c1c(C(=O)NCCc2ccccc2)cc2c(=O)n3ccccc3nc2n1CCCN1CCOCC1 | 18.9% (inactive) |
| CSc1ccc(CN2CCN(C(=O)CC(C)C)CC2)cc1 | -2.54% (inactive) |
| Cn1c(=O)c([N+](=O)[O-])c(NCCc2ccccc2)c2ccccc21 | 4.74% (inactive) |
| c1cc2c(cn1)cnc1cscc12 | 7.33% (inactive) |
| O=C(NC1CCCCC1)C(c1ccc(F)cc1)N(CCCN1CCOCC1)C(=O)c1ccc(CN2CCOCC2)o1 (stereo not given) | 3.53% (inactive) |
| Cc1cc(=O)oc2cc(OCc3ccc(C(=O)N4CCN(c5ccc([N+](=O)[O-])cc5)CC4)cc3)ccc12 | -3.02% (inactive) |
| COc1cc(NC(=O)c2cc3cccc(OC)c3o2)cc(C(=O)Nc2cccc(C(F)(F)F)c2)c1 | 18.4% (inactive) |
| O=S(=O)(NCC1CN(S(=O)(=O)c2c(F)cccc2F)C1)c1ccc2c(c1)OCCO2 | 17.9% (inactive) |
| COc1ccc(S(=O)(=O)N2CCOC23CCN(S(=O)(=O)c2ccc(Cl)cc2)CC3)cc1 | -6.07% (inactive) |
| Cc1ccccc1CN1CCC(Oc2ccc(C(=O)NCc3ccccn3)cc2)CC1 | 8.1% (inactive) |
| CC1Sc2n(c3ccccc3[n+]2C)N=C1c1ccccc1 (stereo not given) | 11.7% (inactive) |
| CN(C1CCCCC1)S(=O)(=O)c1ccc(NC(=O)C2CCCCC2)cc1 | 11% (inactive) |

| Structure (SMILES) | inhibition |
| --- | --- |
| COc1cccc(CNC(=O)C2CCCN(S(C)(=O)=O)C2)c1 (stereo not given) | 8.47% (inactive) |
| O=C(COc1ccc(F)cc1Cl)Nc1ccc(N2CCOCC2)cc1N1CCOCC1 | 2.25% (inactive) |
| Cc1cc(C)n(-c2ccc(C(=O)Nc3ccc(C)c(S(=O)(=O)N4CCOCC4)c3)cc2)n1 | -1.58% (inactive) |
| COc1ccccc1C(NC(C)=O)c1cc(Cl)c2cccnc2c1O (stereo not given) | 26.6% (active) |
| O=C(Nc1ccc(OCC(F)(F)C(F)F)c(C(F)(F)F)c1)c1ccccc1O | 6.93% (inactive) |
| S=C1SCN(Cc2ccccn2)CN1Cc1ccco1 | -1.66% (inactive) |
| CC(C)=CCCC(C)CN1CCC(n2nccc2NC(=O)c2ccccc2)CC1 (stereo not given) | -14.3% (inactive) |
| COc1ccc(S(=O)(=O)N2CCCCCC2)cc1C(=O)N(C)CCOc1ccccc1 | -8.6% (inactive) |
| COCCn1c(C)cc(/C=C2/NC(=O)N(c3cccc(Cl)c3)C2=O)c1C | -40.5% (inactive) |
| COc1ccc([C@H]2CC(=O)C=C(c3ccnc4ccc(Cl)cc34)C2)cc1 | 29.2% (active) |
| CC1(C(=O)NS(=O)(=O)Cc2cccc(Cl)c2)CCN1C(=O)Cc1ccc(-c2ccccc2)cc1 (stereo not given) | -14.3% (inactive) |
| CCOc1cccc(/C=N/NC(=O)c2cc(C3CC3)[nH]n2)c1O | 21.7% (inactive) |
| Cc1sc(NC(=O)c2ccco2)c(C(c2cccnc2)N2CCC(C)CC2)c1C (stereo not given) | 26.1% (active) |
| O=C(COc1ccccc1-c1ccccc1)N/N=C/c1ccncc1 | 13.6% (inactive) |
| O=C(Nc1ccc(Oc2ccccc2)cc1)c1csc([C@@H]2O[C@H](CO)[C@@H](O)[C@H]2O)n1 | 19.7% (inactive) |
| CCC(C(=O)OCC(=O)Nc1cc(Cl)cc(Cl)c1)c1ccccc1 (stereo not given) | -3.53% (inactive) |
| COCCn1c(SCC(=O)Nc2cccc(NC(C)=O)c2)nc2c([nH]c3ccccc32)c1=O | -16.2% (inactive) |
| COc1ccccc1/C=N/NC(=O)CN(C1=NS(=O)(=O)c2ccccc21)c1ccccc1 | 0.92% (inactive) |
| CC(=O)NC(c1cccs1)c1cc(F)c2cccnc2c1O (stereo not given) | 15.3% (inactive) |
| COc1ccc(-c2[nH]ncc2CN2CCC(O)(c3ccc(Cl)cc3)CC2)cc1 | 10.8% (inactive) |
